Measured values as given in PubChem BioAssay (NCATS).
Results filed as inconclusive are left out. Active and inactive are the calls of the source. Calls come from the whole dose curve; as a rule, active = well fitted curve in the direction sought with a large enough effect; inconclusive = small, poorly fitted or top-dose-only effect, or another doubt; inactive = no such curve, though single readings can be large; an effect the other way counts as inactive or inconclusive.

Assays:
[1] = Confirmatory screen GU Rhodamine qHTS for Zika virus inhibitors qHTS (AID 1347157); note: nearly all actives have a fitted effect of over 70% in size
How it was run: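 Unlinked NS2B/NS3, 25 nM; Rhod110 peptide, 1.5 microM; compounds, up to 114 microM. Reaction run 15 min at RT in 10 mM Tris-HCl pH 8.0, 0.01% Tween 20; kinetic fluorescence change fitted with a 4-parameter Hill model.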

[2] = Confirmatory screen NINDS Rhodamine qHTS for Zika virus inhibitors (AID 1347161);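 note: purified Zika NS2B-NS3 protease with linked NS2B cofactor domain and Rhodamine110 peptide substrate; series mostly up to about 110 µM; nearly all actives have a fitted effect of over 60% in size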
How it was run: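 Kinetic fluorescence (Ex 480 nm, Em 540 nm) over 15 min with 1.5 microM Rhodamine110 peptide and 25 nM linked protease.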

[3] = Tertiary RLuc qRT-PCR qHTS assay for Zika virus inhibitors (AID 1347169); note: top concentration of the series differs between compounds; nearly all actives have a fitted effect of over 55% in size
How it was run: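 Orthogonal cell-based infection assay using recombinant ZIKV-RLuc (Cambodian) in Vero cells; compound added prior to virus at MOI 1-2. Incubation lasts 48-72 hrs at 37 degrees C before live-cell Renilla substrate is added and luminescence measured.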

[4] = ZIKV-mCherry secondary qHTS for Zika virus inhibitors (AID 1347158); note: top concentration of the series differs between compounds
How it was run: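 Compounds were tested in Vero monkey kidney cells infected with recombinant mCherry-expressing Zika virus at MOI 1 for 48-72 h at 37 °C. Fixed cells were nuclear-stained and imaged, and infection rate was taken as the fraction of mCherry-positive cells.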

[5] = tested on: Zika virus NS2B-NS3 protease (linked); experiment: 384 well plate NINDS AMC confirmatory qHTS for Zika virus inhibitors (AID 1347163);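 note: fluorescence of AMC released from Ac-VKTGKR-AMC peptide cleaved by the protease; top concentration of the series differs between compounds; nearly all actives have a fitted effect of over 50% in size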
How it was run: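 Fluorescence at 355/460 nm was read after 25 minutes of cleavage of 30 microM Ac-VKTGKR-AMC at room temperature, in the dark. Before substrate addition, compounds (up to 1 mM final) sat ~15 minutes with 5, 30 or 60 nM linked protease. Signals were normalized to no-enzyme and no-inhibitor wells.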

[6] = tested on: Zika virus NS2B-NS3 protease (linked construct); experiment: 384 well plate NINDS Rhodamine confirmatory qHTS for Zika virus inhibitors (AID 1347164); note: top concentration of the series differs between compounds; nearly all actives have a fitted effect of over 65% in size
How it was run: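 Compounds are incubated about 15 minutes with linked protease (5, 30 or 60 nM final). Rhodamine 110-tagged Ac-LKRR substrate (10 microM final) is added and fluorescence measured after 25 minutes.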

Measured: Potency

CC(Oc1ccccc1)C(=O)Nc1ccc(C(=O)OCc2cc(=O)n3nc(C(C)C)sc3n2)cc1 (stereo not given)
inactive: [1] | [2] | [3]

O=C(Nc1ccc(C(=O)OCc2cc(=O)n3c4c(sc3n2)CCCC4)cc1)c1ccccc1
inactive: [1] | [2] | [3]

O=C(OCc1cc(=O)n2nc(C3CC3)sc2n1)c1ccc(NC(=O)c2ccccc2F)cc1
inactive: [4] | [5] | [6] | [3]
